Consider nine compounds from PubChem BioAssay (NCI).

The nature of experiment [1]: NCI Yeast Anticancer Drug Screen. Data for the rad50 strain (AID 155).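 Note: 0% = growth of vehicle-only cultures of the same strain.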 The conditions noted are these: S. cerevisiae rad50 strain growth inhibition, stronger effect = higher value. An outline of the steps: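 Genetically altered yeast (DNA repair pathway); compound treatment; growth inhibition vs vehicle ctrl.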
Experiment [2] in a line: NCI Yeast Anticancer Drug Screen. Data for the mec2-1 strain (AID 157). The conditions noted are these: S. cerevisiae mec2-1 strain, stronger effect = higher value. The method, boiled down: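 Strain: mec2-1 (DNA repair/cell cycle alteration). Compound exposure, then growth measured; inhibition expressed relative to vehicle.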
A short description of experiment [3]: NCI Yeast Anticancer Drug Screen. Data for the sgs1 mgt1 strain (AID 161).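 Note: 0% = growth of cultures given vehicle only.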 The conditions noted are these: S. cerevisiae sgs1 mgt1 strain, stronger effect = higher value. An outline of the steps:
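Genetically altered yeast, compound exposure, growth inhibition relative to vehicle.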

Experiment [4] is described as follows: NCI Yeast Anticancer Drug Screen. Data for the cln2 rad14 strain (AID 165).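 Note: 0% = growth equal to vehicle treated cultures.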 The following applies: S. cerevisiae cln2 rad14 strain, stronger effect = higher value. The method, boiled down:
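Compounds are applied to the cln2 rad14 yeast strain, and growth is then compared with that of vehicle-treated cultures to give inhibition.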

A short description of experiment [5]: NCI Yeast Anticancer Drug Screen. Data for the bub3 strain (AID 167). The following applies: S. cerevisiae bub3 mutant strain, stronger effect = higher value. An outline of the steps: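 Yeast carrying a defined mutation is treated with each compound, and growth is compared with that of vehicle-exposed cells to give inhibition.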
The nature of experiment [6]: NCI Yeast Anticancer Drug Screen. Data for the mlh1 rad18 strain (AID 175). The conditions noted are these: S. cerevisiae mlh1 rad18 strain growth inhibition, stronger effect = higher value. An outline of the steps: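 Read-out is yeast growth inhibition, calculated against vehicle-only controls. The compound was applied to a strain engineered with DNA damage repair alterations.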

Where [7] appears, read: at 5.0 µM (retest, dose inferred, filed as 0.5).
[8] abbreviates: at 50.0 µM (retest, dose inferred, filed as 5.0).

Compounds without any hit were thinned out: in the full panel of roughly 79,000, 15% have a hit. A number with no mark means an inactive call. Activity calls are given as the source filed them. Cut-off read from the data, not from the text of the source: active = growth inhibition above about 70%; inactive = the rest.

For `Nc1cc(=O)[nH]c(=S)[nH]1.[Pd]`, the growth inhibition in experiment [1] (setting [7]) was 0%; in experiment [1] (setting [8]), -4%; in experiment [1] (at 50.0 µM), 20%; in experiment [2] (setting [7]), 4%; in experiment [2] (setting [8]) it was 5%; in experiment [2] (at 50.0 µM), 18.6%. The growth inhibition in experiment [3] (setting [7]) was 5%; in experiment [3] (setting [8]) it was 6%; in experiment [3] (at 50.0 µM), 13.3%; in experiment [4] (setting [7]), 0%; in experiment [4] (setting [8]), 36%; in experiment [4] (at 50.0 µM), 71% (active). The growth inhibition was 3% in experiment [5] (setting [7]); 13% in experiment [5] (setting [8]); -4.45% in experiment [5] (at 50.0 µM); 0% in experiment [6] (setting [7]); -4% in experiment [6] (setting [8]); 35.6% in experiment [6] (at 50.0 µM).

`O=C(Nc1cccc(Cl)c1)OCCN(CCOC(=O)Nc1cccc(Cl)c1)C(=O)Nc1cccc(Cl)c1`: the growth inhibition in experiment [1] (setting [7]) was 31%; in experiment [1] (setting [8]), 76% (active); in experiment [1] (at 50.0 µM) it was 77.8% (active); in experiment [2] (setting [7]), 27%; in experiment [2] (setting [8]) it was 80% (active); in experiment [2] (at 50.0 µM), 51.4%. In addition, the growth inhibition is 36% in experiment [3] (setting [7]); 83% (active) in experiment [3] (setting [8]); 90.9% (active) in experiment [3] (at 50.0 µM); 54% in experiment [4] (setting [7]); 77% (active) in experiment [4] (setting [8]); 90.4% (active) in experiment [4] (at 50.0 µM). The growth inhibition is 53% in experiment [5] (setting [7]); 79% (active) in experiment [5] (setting [8]); 80.4% (active) in experiment [5] (at 50.0 µM); 62% in experiment [6] (setting [7]); 81% (active) in experiment [6] (setting [8]); 83.2% (active) in experiment [6] (at 50.0 µM).

Turning to `CCCCC(Oc1cc(C(C)(C)C)c(O)c(C(C)(C)C)c1)C(=O)O` (configuration not stated), the growth inhibition in experiment [1] (setting [7]) was 21%; in experiment [1] (setting [8]) it was 68%; in experiment [1] (at 50.0 µM), 99.1% (active); in experiment [2] (setting [7]), 12%; in experiment [2] (setting [8]) it was 70% (active); in experiment [2] (at 50.0 µM), 99.4% (active). Besides, the growth inhibition in experiment [3] (setting [7]) is 35%; in experiment [3] (setting [8]), 97% (active); in experiment [3] (at 50.0 µM), 99.5% (active); in experiment [4] (setting [7]), 49%; in experiment [4] (setting [8]), 95% (active); in experiment [4] (at 50.0 µM) it was 99% (active). Further, the growth inhibition was 3% in experiment [5] (setting [7]); 97% (active) in experiment [5] (setting [8]); 99.2% (active) in experiment [5] (at 50.0 µM); 27% in experiment [6] (setting [7]); 97% (active) in experiment [6] (setting [8]); 98.9% (active) in experiment [6] (at 50.0 µM).

Consider `F[Si](c1ccccc1)(c1ccccc1)c1ccccc1`, for which the growth inhibition in experiment [1] (setting [7]) is -3%; in experiment [1] (setting [8]) it was 75% (active); in experiment [1] (at 50.0 µM) it was 62%; in experiment [2] (setting [7]) it was 3%; in experiment [2] (setting [8]), 87% (active); in experiment [2] (at 50.0 µM) it was 25.3%. In addition, the growth inhibition was 8% in experiment [3] (setting [7]); 79% (active) in experiment [3] (setting [8]); 32.1% in experiment [3] (at 50.0 µM); 0% in experiment [4] (setting [7]); 82% (active) in experiment [4] (setting [8]); 41.6% in experiment [4] (at 50.0 µM). Further, the growth inhibition was -5% in experiment [5] (setting [7]); 98% (active) in experiment [5] (setting [8]); 45.6% in experiment [5] (at 50.0 µM); 10% in experiment [6] (setting [7]); 94% (active) in experiment [6] (setting [8]); 79.5% (active) in experiment [6] (at 50.0 µM).

As to `CCC[CH2][Sn]([CH2]CCC)([O]C(=O)c1cc(OC)c(OC)cc1OC)[O]C(=O)c1cc(OC)c(OC)cc1OC`, the growth inhibition in experiment [1] (setting [7]) was 88% (active); in experiment [1] (setting [8]) it was 88% (active); in experiment [1] (at 50.0 µM) it was 89.8% (active); in experiment [2] (setting [7]), 90% (active); in experiment [2] (setting [8]), 90% (active); in experiment [2] (at 50.0 µM), 91.5% (active). In addition, the growth inhibition in experiment [3] (setting [7]) was 87% (active); in experiment [3] (setting [8]), 87% (active); in experiment [3] (at 50.0 µM) it was 90.1% (active); in experiment [4] (setting [7]) it was 79% (active); in experiment [4] (setting [8]), 79% (active); in experiment [4] (at 50.0 µM) it was 91.2% (active). The growth inhibition was 85% (active) in experiment [5] (setting [7]); 85% (active) in experiment [5] (setting [8]); 87.2% (active) in experiment [5] (at 50.0 µM); 84% (active) in experiment [6] (setting [7]); 84% (active) in experiment [6] (setting [8]); 89.5% (active) in experiment [6] (at 50.0 µM).

`CCc1cc2c(cc1O)CC[C@@H]1[C@@H]2CC[C@]2(C)[C@@H](O)CC[C@@H]12`: the growth inhibition in experiment [1] (setting [7]) is 31%; in experiment [1] (setting [8]), 96% (active); in experiment [1] (at 50.0 µM), 88% (active); in experiment [2] (setting [7]) it was -10%; in experiment [2] (setting [8]) it was 99% (active); in experiment [2] (at 50.0 µM), 92% (active). Also, the growth inhibition was -17% in experiment [3] (setting [7]); 96% (active) in experiment [3] (setting [8]); 89.3% (active) in experiment [3] (at 50.0 µM); 9% in experiment [4] (setting [7]); 97% (active) in experiment [4] (setting [8]); 91% (active) in experiment [4] (at 50.0 µM). For the same compound, the growth inhibition in experiment [5] (setting [7]) is -39%; in experiment [5] (setting [8]), 98% (active); in experiment [5] (at 50.0 µM) it was 49.5%; in experiment [6] (setting [7]), 3%; in experiment [6] (setting [8]), 97% (active); in experiment [6] (at 50.0 µM) it was 85.2% (active).

As to `CC(C)C1=CC23CCC4C(C)(C(=O)O)CCCC4(C)C2CC1CC3C#N` (configuration not stated), the growth inhibition in experiment [1] (setting [7]) is 19%; in experiment [1] (setting [8]), 56%; in experiment [1] (at 50.0 µM), 98% (active); in experiment [2] (setting [7]) it was 18%; in experiment [2] (setting [8]) it was 34%; in experiment [2] (at 50.0 µM) it was 98.5% (active). Besides, the growth inhibition in experiment [3] (setting [7]) is 12%; in experiment [3] (setting [8]) it was 42%; in experiment [3] (at 50.0 µM), 98.5% (active); in experiment [4] (setting [7]) it was 3%; in experiment [4] (setting [8]), 57%; in experiment [4] (at 50.0 µM), 97.1% (active). Moreover, the growth inhibition in experiment [5] (setting [7]) is -1%; in experiment [5] (setting [8]) it was 49%; in experiment [5] (at 50.0 µM), 98.5% (active); in experiment [6] (setting [7]), 13%; in experiment [6] (setting [8]) it was 39%; in experiment [6] (at 50.0 µM) it was 98.2% (active).

`O=S(=O)(c1ccc(NC(=S)NCc2ccncc2)cc1)N1CCCCC1`: the growth inhibition was -30% in experiment [1] (setting [7]); -2% in experiment [1] (setting [8]); 15.5% in experiment [1] (at 50.0 µM); -11% in experiment [2] (setting [7]); -43% in experiment [2] (setting [8]); -13.6% in experiment [2] (at 50.0 µM). Moreover, the growth inhibition was -14% in experiment [3] (setting [7]); -13% in experiment [3] (setting [8]); 10.7% in experiment [3] (at 50.0 µM); 2% in experiment [4] (setting [7]); 16% in experiment [4] (setting [8]); 5.3% in experiment [4] (at 50.0 µM). Besides, the growth inhibition in experiment [5] (setting [7]) is -31%; in experiment [5] (setting [8]) it was -18%; in experiment [5] (at 50.0 µM), 9.35%; in experiment [6] (setting [7]), -27%; in experiment [6] (setting [8]) it was -8%; in experiment [6] (at 50.0 µM), 6.9%.

Regarding `CCC(C)OC(=O)Nc1cccc(Cl)c1` (configuration not stated), the growth inhibition in experiment [1] (setting [7]) is 12%; in experiment [1] (setting [8]), 61%; in experiment [1] (at 50.0 µM), 83.4% (active); in experiment [2] (setting [7]), -7%; in experiment [2] (setting [8]), 1%; in experiment [2] (at 50.0 µM), 23.9%. In addition, the growth inhibition in experiment [3] (setting [7]) is 4%; in experiment [3] (setting [8]) it was 14%; in experiment [3] (at 50.0 µM), 79.5% (active); in experiment [4] (setting [7]), 6%; in experiment [4] (setting [8]), -16%; in experiment [4] (at 50.0 µM), 14.8%. Further, the growth inhibition in experiment [5] (setting [7]) is -19%; in experiment [5] (setting [8]), -8%; in experiment [5] (at 50.0 µM) it was 1.4%; in experiment [6] (setting [7]), 5%; in experiment [6] (setting [8]), 29%; in experiment [6] (at 50.0 µM), 78.8% (active).
